Source: PubChem
Compounds with a hit are over-represented: about 1.2% of the library has one in this group of screens.
PfHsp40 rescue: restores yeast growth despite PfHsp40 toxicity; S. cerevisiae expressing PfHsp40, growth rescue, ATP luminescence; growth rescue, % at 12.5 µM; actives 0.68% (n = 340,000); AID 504582; in the data active = growth rescue above about 28%, passing the limit was not always enough;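 also: yeast W303a lacking pdr1 and pdr3 grown in galactose medium; growth measured after three days at 30 °C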
DUSP3 inh: DUSP3 (human) phosphatase inhibition. inhibition, % at 13.3 µM. actives 0.52% (n = 290,000). recombinant VHR phosphatase, pNPP absorbance. P51452. AID 1654; in the data active = inhibition above about 50%
Mtb BioA inh: inhibitors of Mycobacterium tuberculosis BioA enzyme; purified M. tuberculosis BioA enzyme, plate reader; inhibition, % at 9.99 µM; actives 0.096% (n = 360,000); AID 602481; in the data active = inhibition above about 40%
Y pestis TopoI: blocks Yersinia pestis topoisomerase I activity; AID 504884; activity, % at 10 µM; actives 0.064% (n = 360,000); Y. pestis Topo-I cleavage product accumulation, plate reader; in the data active = activity above about 50%, passing the limit was not always enough
Vc quorum ag: quorum light induction in luxS cqsA deficient V. cholerae; V. cholerae BH1578 lux reporter, luminescence, 6 h; activation, % at 18.7 µM; actives 0.16% (n = 350,000); in the data active = activation mostly above about 9.7%, no sharp cut-off
TcdB GH inh: TcdB glycohydrolase inhibition. P18177. TcdB glycohydrolase enzymatic assay, plate reader. inhibition, % at 9.99 µM. actives 0.24% (n = 350,000). AID 652162; in the data active = inhibition above about 10%
Of the large screens only hits and unclear results are named; the others gave an inactive call.

O=[N+]([O-])c1cc(F)c2cccnc2c1O	PfHsp40 rescue 73
O=C(/C(N=Nc1cccc(C(F)(F)F)c1)=C(/O)c1cccs1)C(F)(F)F	PfHsp40 rescue 195 (no result: Mtb BioA inh)
N#Cc1ccc(-c2ccc(C3Nc4ccccc4C(=O)N3O)o2)cc1 (stereo not drawn)	none (no result: DUSP3 inh)
O=C(Nc1ccc2oc(=O)ccc2c1)c1cc2ccccc2o1	none (no result: TcdB GH inh)
NC(=O)c1cccc2ccccc12	none
Cc1noc(C)c1NC(=O)N(C)C[C@H]1Oc2c(NC(=O)Nc3ccc(F)cc3)cccc2C(=O)N([C@@H](C)CO)C[C@H]1C	none (no result: PfHsp40 rescue, DUSP3 inh, Y pestis TopoI, Vc quorum ag)
Cc1cc2cc3c(cc2nc1SCC(=O)N1CCCC1)OCCO3	DUSP3 inh 52.9
CCOc1ccccc1N1CC(C(=O)N(CC)C2CCS(=O)(=O)C2)CC1=O (stereo not drawn)	none (no result: DUSP3 inh, Mtb BioA inh)
Cc1ccccc1CCNC(=O)CCn1ccc2cc(S(=O)(=O)N3CCCC3)ccc21	none
CC(C)CSc1n[nH]c(=S)s1	PfHsp40 rescue 213 (no result: Mtb BioA inh)
Cc1cc(C)cc(OCC(=O)OC/C(O)=C(\C#N)c2nc3ccccc3[nH]2)c1	PfHsp40 rescue 28.4 (no result: Mtb BioA inh, TcdB GH inh)
Cc1cc([N+](=O)[O-])ccc1-c1ccc(C2Nc3ccccc3C(=O)N2O)o1 (stereo not drawn)	PfHsp40 rescue 167.6 (no result: Mtb BioA inh)
CNC(=O)N(O)C1N(/N=C/c2ccc(N(C)C)cc2)C(=S)SC1(C)C (stereo not drawn)	none
CC(=O)c1cccc(NC(=O)CCc2nnc3ccc(N4CCN(C)CC4)nn23)c1	none
O=C(Cc1ccccc1)NNC1CC(=O)N(c2ccc(Cl)cc2)C1=O (stereo not drawn)	DUSP3 inh 53 (no result: Mtb BioA inh)
O=C1NC(Cc2ccccc2)c2nc3ccccc3c(=O)n2-c2cc3ccccc3cc21 (stereo not drawn)	Y pestis TopoI 51.0 (no result: PfHsp40 rescue, DUSP3 inh)
Cc1ccc(NC(=O)CN2CCC(C(=O)c3ccc(F)cc3)CC2)cc1	none (no result: Mtb BioA inh, TcdB GH inh)
CCc1ccc(Nc2n[n+](-c3ccccc3)c(-c3ccc(OC)c(Br)c3)s2)cc1	TcdB GH inh 11
CCOC(=O)C1=C(C)NC(=O)NC1c1ccc(-c2ccc(Cl)cc2)o1 (stereo not drawn)	none (no result: Mtb BioA inh)
COc1ccc2cc(C[C@@H]3CC[C@@H](CNC(N)=O)O3)ccc2c1	PfHsp40 rescue 38 (no result: DUSP3 inh)
C=C(C)COc1ccc(-c2[nH]ncc2-c2ccc(Br)cc2)c(O)c1	PfHsp40 rescue 308.9 (no result: Mtb BioA inh, TcdB GH inh)
O=C(Nc1ccc(Cl)cc1)Nc1ccccc1C(=O)O	DUSP3 inh 57
c1ccc(-c2ccc(C(c3ccccc3)n3ccnc3)cc2)cc1 (stereo not drawn)	PfHsp40 rescue 176
CC(=O)c1cccc(NC(=O)CCc2nnc3ccc(NCc4ccc5c(c4)OCO5)nn23)c1	DUSP3 inh 56.8, Y pestis TopoI 72.9 (no result: Mtb BioA inh)
COc1ccc(-c2nc(CS(=O)CC(=O)NCCCN3CCOCC3)c(C)o2)cc1OC (stereo not drawn)	DUSP3 inh 57
Cc1ccc(C)c(C(=O)O/N=C(\N)c2ccc(Br)cc2)c1	PfHsp40 rescue 502 (no result: TcdB GH inh)
CCOc1ccccc1NC(=S)N1C2CCC1CC(NC(=O)NC13CC4CC(CC(C4)C1)C3)C2 (stereo not drawn)	none
CCCC(NC(=O)CCc1c(C)c2cc3c(C)c(C)oc3cc2oc1=O)C(=O)NC(Cc1ccc(Cl)cc1)C(=O)O (stereo not drawn)	none (no result: PfHsp40 rescue, DUSP3 inh)
CC[C@H](C)[C@H]1CNC(=S)N1CC1CCN(CCCC2CCCC2)CC1	TcdB GH inh 13 (no result: DUSP3 inh)
O=c1c(CO)cc(CO)cc(CO)c1O	PfHsp40 rescue 422.4 (no result: Mtb BioA inh)
Cc1ccc(NC(=O)COC(=O)c2cccnc2)c(C)c1	none (no result: Mtb BioA inh)
COc1ccc(Br)c(C(=O)OCC(=O)N2CCC(Cc3ccccc3)CC2)c1	PfHsp40 rescue 27 (no result: DUSP3 inh)
CCCn1nnnc1NCc1cccc(Cl)c1	DUSP3 inh 53
CC1Sc2ccc(S(=O)(=O)N3CCC(C(=O)Nc4cccc(Cl)c4)CC3)cc2NC1=O (stereo not drawn)	none
CC(=O)NCCc1c(C)n(Cc2ccccc2)c2ccccc12	PfHsp40 rescue 63.8
CSc1ccc(CCNC(=O)C2CCCN(c3nn4c(=O)cc(C)nc4s3)C2)cc1 (stereo not drawn)	none
Cc1cc(C)c(C(=O)CC(=O)c2cccnc2)c(C)c1	PfHsp40 rescue 286 (no result: DUSP3 inh)
CNC(=O)N(O)C1N(/N=C/c2cccs2)C(=S)SC1(C)C (stereo not drawn)	TcdB GH inh 10.2 (no result: Mtb BioA inh)
Cc1ccc(Nc2nc(N3CCOCC3)nc(N3CCOCC3)n2)cc1	DUSP3 inh 51 (no result: TcdB GH inh)
N#C/C(=C\c1ccc(N2CCOCC2)o1)C(=O)Nc1ccc(O)cc1	TcdB GH inh 19
CC(C)n1nc(C(=O)Oc2cc(Cl)ccc2Cl)c2ccccc2c1=O	none (no result: TcdB GH inh)
COC(=O)c1ccc(/C=N\N2CCN(c3ccccc3)CC2)cc1	DUSP3 inh 51.3
CC(Oc1ccccc1)C(=O)N(CCC1=CCCCC1)c1c(N)n(Cc2ccccc2)c(=O)[nH]c1=O (stereo not drawn)	Vc quorum ag 23
N#CC(C#N)=NNc1ccc(-n2ccc(C(F)(F)F)n2)cc1	PfHsp40 rescue 186
CCc1ccc(Nc2n[n+](-c3ccccc3)c(-c3ccc(SC)cc3)s2)cc1	none
COC(=O)C1CCN(C(=O)COC(=O)COc2ccc(C#N)cc2)CC1	none (no result: Mtb BioA inh)
Cc1cc2oc(=O)cc(CN(C)Cc3ccccc3)c2cc1C(C)C	Y pestis TopoI 64 (no result: DUSP3 inh, Mtb BioA inh)
CC1Cn2c(nc3sc4c(c3c2=O)CC(C)(C)OC4)N1CCO (stereo not drawn)	DUSP3 inh 53
COc1cc(/C=N/NC(=O)c2cnccn2)cc(OC)c1OC	PfHsp40 rescue 66
C/C(Cl)=C/CSc1nnc2n(N)c(=O)c3ccccc3n12	Vc quorum ag 33 (no result: Mtb BioA inh, TcdB GH inh)
COc1ccc(NC2CCCN(C(=O)c3cccnc3SC)C2)cc1OC (stereo not drawn)	none
Cc1ccc(C(=O)NNC(=O)c2cccc3ccccc23)cc1	none (no result: DUSP3 inh)
Nc1nonc1-n1nnc(C(=O)N/N=C/c2cc(Br)ccc2O)c1CNc1ccccc1	none
O=C(Nc1ccccc1)Nc1ccc(-n2ccc(C(F)(F)F)n2)cc1	none
CC(C)C(NC(=O)/C=C/c1ccc(F)cc1)C(C)C	Vc quorum ag active (no result: TcdB GH inh)
Cc1ccc(N2C(=O)c3cccc4c(N5CCN(C)CC5)ccc(c34)C2=O)c2cccnc12	none (no result: PfHsp40 rescue, Mtb BioA inh, Y pestis TopoI, Vc quorum ag, TcdB GH inh)
O=C(C[C@@H]1C[C@@H]2c3cc(NC(=O)c4ccc5c(c4)OCO5)ccc3O[C@@H]2[C@@H](CO)O1)NCc1cccc(F)c1	TcdB GH inh 17 (no result: PfHsp40 rescue, DUSP3 inh, Y pestis TopoI, Vc quorum ag)
O=C(OCC(=O)N1CCOCC1)c1cc2ccccc2oc1=O	none (no result: DUSP3 inh)
COC(=O)c1ccccc1NC(=O)C(=O)NCc1ccncc1	DUSP3 inh 56 (no result: Mtb BioA inh)
COC(=O)c1sccc1NC(=O)COc1ccc(F)cc1Cl	DUSP3 inh 57
Cc1cc(C(=O)OCC(=O)Nc2ccccc2C#N)c(C)o1	Vc quorum ag 390 (no result: DUSP3 inh)
Cc1oc(-c2ccccc2F)nc1CS(=O)(=O)CC(=O)NCCCN1CCc2ccccc2C1	none
CNC[C@@H]1Oc2ccc(NC(=O)C3CCCCC3)cc2C(=O)N([C@H](C)CO)C[C@H]1C	none (no result: PfHsp40 rescue, DUSP3 inh, Y pestis TopoI, Vc quorum ag)
CC(=NNC(=S)N1CC2CCC(CC2)C1)c1cccc(C)n1	none (no result: DUSP3 inh, Mtb BioA inh)
O=C(Cn1ccc2ccccc2c1=O)NCCC(=O)N1CCCCC1	none
Cc1ccc(OCCNC(=O)c2cc(-n3cnnc3)ccc2Cl)cc1C	none (no result: TcdB GH inh)
C[C@H](CO)N1C[C@H](C)[C@H](CN(C)C(=O)CCC(F)(F)F)OCCCC[C@H](C)Oc2ccc(NS(=O)(=O)c3ccc(Cl)cc3)cc2C1=O	none (no result: PfHsp40 rescue, DUSP3 inh, Y pestis TopoI, Vc quorum ag)
C=CCC(C(=O)OC)(C(=O)OC)c1ccc([N+](=O)[O-])cn1	DUSP3 inh 52 (no result: TcdB GH inh)
CCOC(=O)c1ccc(-c2ccc(CO)o2)cc1	none (no result: Mtb BioA inh, TcdB GH inh)
O=C(N/N=C/c1c(O)n(Cc2ccccc2)c(=O)[nH]c1=O)c1ccccc1O	PfHsp40 rescue 97 (no result: Mtb BioA inh, TcdB GH inh)
